Measured values published in PubChem BioAssay AID720650 (Broad Institute, 2013).
The source made the active and inactive calls. The rule behind the calls is not given here.

Assay: Biochemical counterscreen for C difficile toxins, absence of UDPG, inhibitor dose response (AID 720650)
Settings: series mostly up to 19.5 µM

Compound	AC50
C[C@H](CO)N1C[C@H](C)[C@@H](CN(C)CC2CCCCC2)Oc2ccc(NC(=O)CCN3CCOCC3)cc2C1=O	inactive
Cc1ccc(NC(=O)C2OCCc3ccccc32)cc1C (stereo unspecified)	inactive
COC(=O)[C@@]12CCCCN1[C@H](c1ccc(-c3ccccc3)c(OC)c1)[C@H]1C(=O)N(C)C(=O)[C@H]12	inactive
CC(C)(C)OCC(O)CN1CCN(C(=O)c2ccccc2)CC1 (stereo unspecified)	inactive
CCC(=O)N1CC[C@@H]2[C@H]1c1cc(-c3ccc(OC)cc3)ccc1N(C)[C@H]2CO	> 20 µM (inactive)
CC1(C)Cc2nc(Cl)c(C#N)cc2CO1	> 39 µM (inactive)
C/C(=N\OCC(=O)Nc1nc2ccccc2s1)c1ccccc1	inactive
Oc1ccc(/C=N/N2CCN(c3ccccn3)CC2)cc1	15 µM (active)
COc1ccc(CNC(=O)C2=CC(c3ccc(OC)cc3)=NS(=O)(=O)N2C)cc1	inactive
CNC(=O)C1CCN(S(=O)(=O)c2c(C)noc2/C=C/c2ccc(OC)cc2)CC1	inactive
CCOC(=O)c1cccc(NC(=O)CCNS(=O)(=O)c2cccc3nonc23)c1	inactive
CCOC(=O)c1sc(=S)[nH]c1C	> 39 µM (inactive)
O=S(=O)(c1ccccc1)N1CCN(Cc2nnc(-c3ccccc3)o2)CC1	inactive
CC(C)=CCOc1c2occc2cc2ccc(=O)oc12	> 39 µM (inactive)
COc1ccc(NC(=O)C2CC(=O)N(c3ccccc3F)C2)cc1S(=O)(=O)N1CCCCC1 (stereo unspecified)	inactive
COc1ccc(C(NC(C)=O)c2cc(Cl)c3cccnc3c2O)cc1 (stereo unspecified)	inactive
